# MOR-DOR inv ag = inverse agonists of human mu-delta opioid receptor heterodimerization. cell-based MOR-DOR heterodimer luminescence, inverse agonism. hit rate 0.21% among 340,000. inhibition, % at 9.3 µM. P35372+P41143; in the data active = inhibition above about 22%, passing the limit was not always enough
# Target sequence (P35372 whole entry, looked up): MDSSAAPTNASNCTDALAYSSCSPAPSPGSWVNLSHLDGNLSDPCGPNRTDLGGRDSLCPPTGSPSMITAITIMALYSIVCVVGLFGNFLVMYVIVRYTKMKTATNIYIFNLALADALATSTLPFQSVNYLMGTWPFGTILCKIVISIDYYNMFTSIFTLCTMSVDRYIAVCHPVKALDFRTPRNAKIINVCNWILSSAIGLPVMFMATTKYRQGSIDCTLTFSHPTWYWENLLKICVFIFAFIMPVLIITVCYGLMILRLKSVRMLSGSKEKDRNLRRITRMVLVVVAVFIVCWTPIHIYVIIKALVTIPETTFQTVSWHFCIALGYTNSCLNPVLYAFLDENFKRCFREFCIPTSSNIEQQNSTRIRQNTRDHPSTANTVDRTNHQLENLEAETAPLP
# Target sequence (P41143 whole entry, looked up): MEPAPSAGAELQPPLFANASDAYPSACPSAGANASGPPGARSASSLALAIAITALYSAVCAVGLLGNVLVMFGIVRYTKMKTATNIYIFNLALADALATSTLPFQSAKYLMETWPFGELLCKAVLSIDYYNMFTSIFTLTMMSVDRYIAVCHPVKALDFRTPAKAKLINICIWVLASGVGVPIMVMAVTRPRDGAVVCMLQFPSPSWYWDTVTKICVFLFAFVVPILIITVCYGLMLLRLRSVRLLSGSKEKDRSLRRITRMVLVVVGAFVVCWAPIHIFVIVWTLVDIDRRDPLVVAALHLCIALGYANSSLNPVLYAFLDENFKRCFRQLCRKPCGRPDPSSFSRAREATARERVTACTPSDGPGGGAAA
# HTR5A ag ctr = HTR5A agonism, opioid heterodimer counter-screen; activation, % at 9.3 µM; hit rate 0.61% among 340,000; P47898; HTR5A agonist assay, luminescence, cell-based; in the data active = activation mostly above about 9.5%, no sharp cut-off; inactive = mostly below about 7.6%
# MOR-DOR ag-1 = OPRM1-OPRD1 heterodimerization agonism; P35372+P41143; cells, luminescence; activation, % at 9.3 µM; hit rate 0.3% among 340,000; AID 504326
# HTR5A inv ag = inverse agonist of human HTR5A in OPRM1-OPRD1 counter-screen | P47898 | HTR5A cell line, luminescence, inverse agonism | inhibition, % at 9.3 µM | hit rate 0.083% among 340,000; in the data active = inhibition mostly above about 23%, no sharp cut-off; inactive = mostly below about 18%
# MOR-DOR ag-2 = promotes OPRM1-OPRD1 heterodimerization in HTR5A counter-screen | hit rate 13% among 800 | AID 504913 | activation, % at 9.3 µM | shares compounds with HTR5A ag ctr | U2OS counter-screen cells, complementation luminescence, 3 h
# HTR5A ag confirm = HTR5A (human) agonism, confirmation; shares compounds with HTR5A ag ctr; HTR5A agonist cell assay, luminescence; activation, % at 9.3 µM; hit rate 17% among 800; in the data active = activation above about 17%
# Hits are given with their value; – = inactive; · = not tested or not shown. This is a sample that favours compounds with a hit; in the whole collection about 1.1% have one here. Rule as the data show it, unless noted: active = activation above about 18%; inactive = the rest.
SMILES,MOR-DOR inv ag,HTR5A ag ctr,MOR-DOR ag-1,HTR5A inv ag,MOR-DOR ag-2,HTR5A ag confirm
O=C(N/N=C/c1ccco1)c1cccc(NC(=O)c2cccc(Cl)c2)c1,–,23.5,–,–,25.5,–
Oc1ccc(-c2csc(Nc3ccc4c(c3)OCO4)n2)c(O)c1,–,–,–,–,·,·
Cc1cc(C)c(S(=O)(=O)N2CCN(C(=O)CN3C(=O)NC4(CCCC4)C3=O)CC2)c(C)c1,–,–,–,–,·,·
CCOC(=O)C1(CCc2ccccc2)CCN(Cc2ccc(O)cc2)CC1,–,–,–,–,·,·
O=C(Nc1nc(-c2cccs2)cs1)c1ccc(S(=O)(=O)N2CCCCC2)cc1,–,19.2,–,–,–,–
COc1ccc(-n2c(C)cc(C(=O)COC(=O)c3ccc(O)cc3O)c2C)cc1,–,14.9,–,–,–,–
COc1ccc2[nH]c3c(c2c1)CCN1C(=O)C(CC(=O)NCCCn2ccnc2)C[C@H](C(=O)N2CCCCC2)[C@@]31C (stereo partly specified),–,–,–,–,·,·
COc1ccc(OCC(=O)N2CCCC(CO)(CCOc3ccccc3)C2)cc1 (stereo unspecified),–,–,–,–,·,·
COc1ccccc1CC(=O)N1CCN(S(=O)(=O)c2ccccc2F)CC1,–,–,–,–,·,·
CCOc1ccc(-c2nnc(NC(=O)Cc3ccc(OC)cc3)o2)cc1,–,–,–,–,·,·
COc1ccc(N2CCN(S(=O)(=O)CCNC(=O)C3CCCCC3)CC2)cc1,–,–,–,–,·,·
COc1cccc2sc(N3CCN(C(=O)c4ccco4)CC3)nc12,–,18.7,–,–,18.9,–
CC(C)N1CCc2c(sc(NC(=O)c3ccc4ccccc4c3)c2C(N)=O)C1,–,18.3,–,–,–,18.4
Cc1nc2ccc(NC(=O)c3cccs3)cc2c(=O)n1Cc1ccc(Cl)cc1,–,15.4,–,–,–,–
Cc1ccc(C)c(S(=O)(=O)Nc2ccccc2C(=O)Nc2ccc(S(=O)(=O)Nc3ncccn3)cc2)c1,–,–,–,–,·,·
C/C(=N\NC(=O)CCCC(=O)O)c1c(-c2ccccc2)c2cc(Cl)ccc2[nH]c1=O,–,–,–,–,·,·
O=C(Nc1ccc(Nc2ccccc2)cc1)c1c(F)c(F)c(F)c(F)c1F,–,16.0,–,–,–,–
CCOc1ccc(S(=O)(=O)N2CCC(C(=O)NCc3ccccc3CN3CCCC3)CC2)cc1,–,–,–,–,·,·
Cc1cc(C(=O)COC(=O)c2ccc(O)cc2O)c(C)n1-c1ccc(OC(F)F)cc1,–,26.8,–,–,–,24.8
O=C(O/N=C1/CCSc2ccccc21)c1ccccc1,–,22.6,–,–,–,–
COc1cc(/C=C2/CC/C(=C/c3ccc(O)c(OC)c3)C2=O)ccc1O,–,23.5,–,–,–,–
[O-][n+]1c2ccccc2[n+]([O-])c2cc(O)ccc21,–,–,–,–,·,·
